PubChem BioAssay (NCI)
Compounds without any hit were thinned out: in the full panel of roughly 79,000, 15% have a hit. The source made the active and inactive calls. No stated cut-off is given here; in the data, active means growth inhibition above about 70%; inactive means the rest.

What was measured:
[1] = NCI Yeast Anticancer Drug Screen. Data for the rad52 strain (AID 147);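 further: 0% = growth of vehicle-treated control cultures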; details: S. cerevisiae rad52 mutant growth inhibition, hits give high values
Method in brief: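 Compounds are applied to a genetically defined yeast strain lacking normal DNA damage repair, and inhibition of growth is expressed relative to cultures given vehicle only.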

[2] = NCI Yeast Anticancer Drug Screen. Data for the wt1 strain (AID 149);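 further: 0% = growth of vehicle-treated wt1 cultures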; details: S. cerevisiae wt1 strain (SPY 50644) growth inhibition, hits give high values
Method in brief: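 Yeast wt1 strain exposed to compounds; growth inhibition measured relative to vehicle-treated controls.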

[3] = NCI Yeast Anticancer Drug Screen. Data for the rad50EPP+ strain (AID 151);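 further: 0% = growth of vehicle-treated control cultures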; details: S. cerevisiae rad50 mutant strain, hits give high values
Method in brief: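 Compounds were applied to the rad50EPP+ yeast strain, which bears a defined DNA repair alteration, and growth inhibition was determined relative to vehicle-treated cultures.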

[4] = NCI Yeast Anticancer Drug Screen. Data for the rad50 strain (AID 155);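 further: 0% = growth of vehicle-only cultures of the same strain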; details: S. cerevisiae rad50 strain growth inhibition, hits give high values
Method in brief: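 Yeast carrying a defined DNA repair defect were exposed to test compounds, and growth was compared with vehicle-treated controls to give percent inhibition.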

[5] = NCI Yeast Anticancer Drug Screen. Data for the mec2-1 strain (AID 157); details: S. cerevisiae mec2-1 strain, hits give high values
Method in brief: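 Strain: mec2-1 (DNA repair/cell cycle alteration). Compound exposure, then growth measured; inhibition expressed relative to vehicle.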

[6] = NCI Yeast Anticancer Drug Screen. Data for the rad14 strain (AID 159);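 further: 0% = growth of vehicle-treated control cultures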; details: S. cerevisiae rad14 strain growth inhibition, hits give high values
Method in brief: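 Yeast cells carrying a defined DNA-repair defect were exposed to compounds, and growth inhibition was calculated relative to vehicle-treated control cultures.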

[7] = NCI Yeast Anticancer Drug Screen. Data for the sgs1 mgt1 strain (AID 161);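 further: 0% = growth of cultures given vehicle only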; details: S. cerevisiae sgs1 mgt1 strain, hits give high values
Method in brief: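 Test agents were incubated with a DNA-repair-mutant yeast strain. Growth was then read and compared against vehicle-treated controls.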

[8] = NCI Yeast Anticancer Drug Screen. Data for the CLN2oe strain (AID 163);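 further: 0% = growth of vehicle-only control cultures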; details: S. cerevisiae CLN2oe strain, hits give high values
Method in brief: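 Growth of a genetically modified yeast strain is measured after compound exposure and compared with cultures given vehicle alone.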

[9] = NCI Yeast Anticancer Drug Screen. Data for the cln2 rad14 strain (AID 165);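 further: 0% = growth equal to vehicle treated cultures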; details: S. cerevisiae cln2 rad14 strain, hits give high values
Method in brief: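 Compounds are applied to the cln2 rad14 yeast strain, and growth is then compared with that of vehicle-treated cultures to give inhibition.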

[10] = NCI Yeast Anticancer Drug Screen. Data for the bub3 strain (AID 167); details: S. cerevisiae bub3 mutant strain, hits give high values
Method in brief: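 Compounds were applied to a genetically altered yeast strain carrying a cell-cycle control defect. Growth inhibition was scored against vehicle-treated controls.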

[11] = NCI Yeast Anticancer Drug Screen. Data for the wt2 strain (AID 169);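 further: 0% = growth of vehicle-treated yeast cultures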; details: S. cerevisiae wt2 strain growth inhibition, hits give high values
Method in brief: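 This strain belongs to a panel of yeast strains with defined genetic alterations in DNA damage repair or cell cycle control. Compounds are applied, and growth inhibition is measured against vehicle-treated cultures.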

[12] = NCI Yeast Anticancer Drug Screen. Data for the mlh1 strain (AID 171);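 further: 0% = growth of vehicle-treated control cultures of the same strain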; details: S. cerevisiae mlh1 strain growth inhibition, hits give high values
Method in brief: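 Growth of the mutant yeast strain after compound exposure, expressed as inhibition relative to vehicle-only controls.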

[13] = NCI Yeast Anticancer Drug Screen. Data for the sgs1 strain (AID 173);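 further: 0% = growth of vehicle-only control cultures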; details: S. cerevisiae sgs1 mutant, hits give high values
Method in brief: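 Growth of a yeast strain bearing a defined genetic alteration is measured after compound treatment. Inhibition is expressed relative to vehicle-only controls.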

[14] = NCI Yeast Anticancer Drug Screen. Data for the mlh1 rad18 strain (AID 175); details: S. cerevisiae mlh1 rad18 strain growth inhibition, hits give high values
Method in brief: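 Read-out is yeast growth inhibition, calculated against vehicle-only controls. The compound was applied to a strain engineered with DNA damage repair alterations.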

[15] = NCI Yeast Anticancer Drug Screen. Data for the rad18 strain (AID 177); details: S. cerevisiae rad18 mutant growth inhibition, hits give high values
Method in brief: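 Growth of the mutant yeast strain after compound exposure, normalised to vehicle-only cultures.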

[16] = at 5.0 µM (retest, dose inferred, filed as 0.5)
[17] = at 50.0 µM (retest, dose inferred, filed as 5.0)

Measured: growth inhibition

O=C(/C=C\c1cccc(C(F)(F)F)c1)c1ccccc1
inactive: [1]; at 1.2 µM -3% | [1]; at 3.7 µM -2% | [1]; at 11.0 µM -1% | [1]; at 33.0 µM -3% | [1]; at 100.0 µM -3% | [2]; at 1.2 µM -1% | [2]; at 3.7 µM 2% | [2]; at 11.0 µM -1% | [2]; at 33.0 µM -3% | [2]; at 100.0 µM -5% | [3]; at 1.2 µM 1% | [3]; at 3.7 µM 0% | [3]; at 11.0 µM 3% | [3]; at 33.0 µM 4% | [3]; at 100.0 µM 9% | [4]; at 1.2 µM -3% | [4]; at 3.7 µM -3% | [4]; [16] -5% | [4]; at 11.0 µM -1% | [4]; at 33.0 µM -4% | [4]; [17] 40% | [4]; at 50.0 µM 20.3% | [4]; at 100.0 µM -1% | [5]; at 1.2 µM -4% | [5]; at 3.7 µM 0% | [5]; [16] -19% | [5]; at 11.0 µM 0% | [5]; at 33.0 µM 1% | [5]; [17] 3% | [5]; at 50.0 µM 20.1% | [5]; at 100.0 µM -5% | [6]; at 1.2 µM -2% | [6]; at 3.7 µM 1% | [6]; at 11.0 µM 2% | [6]; at 33.0 µM -2% | [6]; at 100.0 µM -3% | [7]; [16] 18% | [7]; [17] 59% | [7]; at 50.0 µM 36.4% | [8]; at 1.2 µM -2% | [8]; at 3.7 µM -11% | [8]; at 11.0 µM -5% | [8]; at 33.0 µM -5% | [8]; at 100.0 µM -10% | [9]; [16] 8% | [9]; [17] 10% | [9]; at 50.0 µM 1.55% | [10]; at 1.2 µM -2% | [10]; at 3.7 µM -6% | [10]; [16] 11% | [10]; at 11.0 µM -2% | [10]; at 33.0 µM -3% | [10]; [17] 49% | [10]; at 50.0 µM 26.1% | [10]; at 100.0 µM -9% | [11]; at 1.2 µM -2% | [11]; at 3.7 µM 0% | [11]; at 11.0 µM -2% | [11]; at 33.0 µM -2% | [11]; at 100.0 µM -4% | [12]; at 1.2 µM -2% | [12]; at 3.7 µM -2% | [12]; at 11.0 µM -2% | [12]; at 33.0 µM -3% | [12]; at 100.0 µM -1% | [13]; at 1.2 µM -2% | [13]; at 3.7 µM -3% | [13]; at 11.0 µM 1% | [13]; at 33.0 µM 0% | [13]; at 100.0 µM 3% | [14]; [16] 16% | [14]; at 50.0 µM 25.9%
active: [14]; [17] 78%

Cc1cc(C)nc(NS(=O)(=O)c2ccc(Nc3c4ccccc4nc4c(C(=O)NCCO)cccc34)cc2)n1
active: [4]; [17] 91% | [9]; at 50.0 µM 81.2%
inactive: [1]; at 1.2 µM -2% | [1]; at 3.7 µM -1% | [1]; at 11.0 µM 2% | [1]; at 33.0 µM 21% | [1]; at 100.0 µM 59% | [2]; at 1.2 µM -1% | [2]; at 3.7 µM -2% | [2]; at 11.0 µM -2% | [2]; at 33.0 µM -35% | [2]; at 100.0 µM -9% | [3]; at 1.2 µM -3% | [3]; at 3.7 µM 0% | [3]; at 11.0 µM 1% | [3]; at 33.0 µM 3% | [3]; at 100.0 µM -14% | [4]; at 1.2 µM -1% | [4]; at 3.7 µM 1% | [4]; [16] -17% | [4]; at 11.0 µM 6% | [4]; at 33.0 µM 25% | [4]; at 50.0 µM 39.2% | [4]; at 100.0 µM 68% | [5]; at 1.2 µM -1% | [5]; at 3.7 µM -1% | [5]; [16] -13% | [5]; at 11.0 µM 1% | [5]; at 33.0 µM 3% | [5]; [17] 6% | [5]; at 50.0 µM 3.4% | [5]; at 100.0 µM 24% | [6]; at 1.2 µM 0% | [6]; at 3.7 µM 1% | [6]; at 11.0 µM 4% | [6]; at 33.0 µM 9% | [6]; at 100.0 µM 26% | [8]; at 1.2 µM 0% | [8]; at 3.7 µM -3% | [8]; at 11.0 µM -3% | [8]; at 33.0 µM -2% | [8]; at 100.0 µM 10% | [9]; [16] 16% | [9]; [17] 6% | [10]; at 1.2 µM 0% | [10]; at 3.7 µM 0% | [10]; [16] -17% | [10]; at 11.0 µM 2% | [10]; at 33.0 µM 0% | [10]; [17] 2% | [10]; at 50.0 µM 0% | [10]; at 100.0 µM 16% | [11]; at 1.2 µM -1% | [11]; at 3.7 µM -2% | [11]; at 11.0 µM -2% | [11]; at 33.0 µM -2% | [11]; at 100.0 µM 27% | [12]; at 1.2 µM -3% | [12]; at 3.7 µM -2% | [12]; at 11.0 µM 0% | [12]; at 33.0 µM -1% | [12]; at 100.0 µM 30% | [13]; at 1.2 µM -3% | [13]; at 3.7 µM -1% | [13]; at 11.0 µM 1% | [13]; at 33.0 µM 2% | [13]; at 100.0 µM 30% | [14]; [16] -8% | [14]; [17] 44% | [14]; at 50.0 µM 65.3% | [15]; at 1.2 µM -4% | [15]; at 3.7 µM -1% | [15]; at 11.0 µM 0% | [15]; at 33.0 µM 7% | [15]; at 100.0 µM 30%
